Assay [1] in a line: S16 Schwann cell PMP22 intronic element firefly luciferase assay (AID 624032). Also: nearly all actives have a fitted effect of over 30% in size. Also: potency is read from the fitted curve at half-maximal effect. In short, it runs like this:
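Rat S16 Schwann cells stably carrying firefly luciferase driven by a PMP22 intronic element, in 10% FBS, treated 24 h at 37 C. ONE-Glo luminescence normalized to PTC124 control and DMSO (0%); curves classed by r2, magnitude and activity.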

Assay [2] concerns ATS95. Description: qHTS profiling for inhibitors of Plasmodium falciparum proliferation (AID 504749). Also: nearly all actives have a fitted effect of over 60% in size. Particulars: P. falciparum in erythrocytes, SYBR Green DNA, 72 h; series mostly up to 12.8 µM. In short, it runs like this: (§1)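 Each compound contacts P. falciparum-infected red blood cells for 72 h at 37 C; lysis buffer (Tris, EDTA, saponin, Triton X, SYBR Green I) is added and fluorescence measured next morning; values normalized to controls.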

Assay [3] deals with CP192. The description is as above. Conditions: P. falciparum in erythrocytes, SYBR Green DNA, 72 h; series mostly up to 28.7 µM. Summed up:
as §1

The test system of assay [4] is CP260. The description is as above. Particulars: P. falciparum in erythrocytes, SYBR Green DNA, 72 h; series mostly up to 12.8 µM. Summed up: as §1
In assay [5] the test system is CP266. The assay is described as above. Conditions: P. falciparum in erythrocytes, SYBR Green DNA, 72 h; series mostly up to 28.7 µM. Summed up: as §1
The subject of assay [6] is CP269. Described as above. Particulars: P. falciparum in erythrocytes, SYBR Green DNA, 72 h; series mostly up to 12.8 µM. In short, it runs like this:
as §1

The test system of assay [7] is CP297. Described as above. Particulars: P. falciparum in erythrocytes, SYBR Green DNA, 72 h; series mostly up to 12.8 µM. Summed up:
as §1

The test system of assay [8] is CP315. The assay is described as above. Conditions: P. falciparum in erythrocytes, SYBR Green DNA, 72 h; series mostly up to 12.8 µM. In short, it runs like this:
as §1

The subject of assay [9] is DIV14. Described as above. Particulars: P. falciparum in erythrocytes, SYBR Green DNA, 72 h; series mostly up to 12.8 µM. Summed up: as §1
The subject of assay [10] is DIV17. The description is as above. Conditions: P. falciparum in erythrocytes, SYBR Green DNA, 72 h; series mostly up to 12.8 µM. In short, it runs like this: as §1
Assay [11] deals with GB4. The assay is described as above. Particulars: P. falciparum in erythrocytes, SYBR Green DNA, 72 h; series mostly up to 12.8 µM. In short, it runs like this: as §1
The test system of assay [12] is P93_24. The description is as above. Conditions: P. falciparum in erythrocytes, SYBR Green DNA, 72 h; series mostly up to 12.8 µM. In short, it runs like this:
as §1

The test system of assay [13] is W2. The assay is described as above. Particulars: P. falciparum in erythrocytes, SYBR Green DNA, 72 h; series mostly up to 12.8 µM. Summed up:
as §1

Assay [14] concerns the target Guanine nucleotide-binding protein G(i) subunit alpha-1 (Homo sapiens) (UniProt P63096). Description: qHTS Assay for Inhibitors of RGS12 GoLoco Motif Activity (Green Fluorophore) (AID 879).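 Also: negative values mean loss of peptide binding seen as reduced polarization.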 In short, it runs like this: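 A drop in FITC polarization marked displacement of the FITC-tagged RGS12 GoLoco peptide (10 nM) from Gαi1 (50 nM). Compounds were incubated 10 min at room temperature in Tris pH 7.5 buffer containing 150 mM NaCl, 0.1 mM GDP and 0.05% NP40; unlabeled peptide titration served as control.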

Assay [15] can be described thus: qHTS Assay for Identification of Small Molecule Agonists for Thrombopoietin (TPO) Signaling Pathway (AID 917). Summed up:
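Quantitative HTS for pathway activators: compounds were pin-transferred onto IL-3-starved Ba/F3 cells expressing human TPO receptor, TPO was added at its EC50 (26 pM final), and after 24 hrs at 37 C reporter luciferase was measured.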

Assay [16] has as its target Pyruvate kinase (Leishmania mexicana) (UniProt Q27686). Briefly: qHTS Validation Assay for Inhibitors of Leishmania Mexicana Pyruvate Kinase (AID 945). In short, it runs like this:
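The enzyme is a highly purified E451W mutant of LmPYK used at 0.2 nM. It converts 0.5 mM PEP and 0.1 mM ADP over 1 h at room temperature; product ATP is quantified by luciferase luminescence relative to DMSO controls.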

The target of assay [17] is Pyruvate kinase PKM (Homo sapiens) (UniProt P14618). Description: qHTS Assay for Activators of Human Muscle Pyruvate Kinase (AID 954; active = well fitted curve in the direction sought with a large enough effect, not every such curve was filed as active). Summed up:
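Compound pinned into substrate mix (0.5 mM PEP, 0.1 mM ADP), then 0.1 nM PKM2 added; 1 h, RT. Stop/detection luciferase reagent added, luminescence read. Normalized to no-inhibition and no-enzyme or reference-inhibitor controls.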

Assay [18] concerns the target Alpha-galactosidase A (Homo sapiens) (UniProt P06280). Description: Counterscreen for Glucocerebrosidase Inhibitors: qHTS Assay for Human alpha-Galactosidase at pH 4.5 (AID 992). In short, it runs like this: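 Steps: enzyme (2 nM final), then compound across 0.7 nM to 77 uM, then 80 uM fluorogenic galactopyranoside substrate; incubate 20 min at room temperature; quench at pH 10; measure fluorescence at 365/440 nm.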

Assay [19] deals with alpha-glucosidase (Oryza sativa, rice) (UniProt Q653V4). Description: Counterscreen for Glucocerebrosidase Inhibitors: qHTS Assay for Rice alpha-Glucosidase at pH 5.0 (AID 997). In short, it runs like this: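 Endpoint fluorogenic assay at pH 5.0: compounds (0.7 nM to 77 uM) titrated against 4 nM rice enzyme and 400 uM 4-MU-alpha-glucoside for 20 min at room temperature; NaOH/glycine stop, read ex 365/em 440 nm, Hill-fitted AC50.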

Assay [20] deals with Cytochrome P450 3A4 (Homo sapiens) (UniProt P08684). Briefly: qHTS Assay for Activators of Cytochrome P450 3A4 (AID 885). Also: nearly all actives have a fitted effect of over 65% in size. In short, it runs like this: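 Human CYP3A4 dealkylates Luciferin-PPXE to luciferin, which luciferase detection converts to light. Substrate was at its KM (25uM), buffer 200mM KPO4, reaction 60 min at RT.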

Records with an inconclusive call do not appear. Active and inactive are the calls of the source. Unless noted, calls follow the shape of the dose curve; as a rule, active = well fitted curve in the direction sought with a large enough effect; inconclusive = small, poorly fitted or top-dose-only effect, or another doubt; inactive = no such curve, though single readings can be large; an effect the other way counts as inactive or inconclusive.

Consider 9 compounds from PubChem BioAssay (NCATS).

Pyruvate kinase (Leishmania mexicana), sequence (Q27686 2-499 E452W): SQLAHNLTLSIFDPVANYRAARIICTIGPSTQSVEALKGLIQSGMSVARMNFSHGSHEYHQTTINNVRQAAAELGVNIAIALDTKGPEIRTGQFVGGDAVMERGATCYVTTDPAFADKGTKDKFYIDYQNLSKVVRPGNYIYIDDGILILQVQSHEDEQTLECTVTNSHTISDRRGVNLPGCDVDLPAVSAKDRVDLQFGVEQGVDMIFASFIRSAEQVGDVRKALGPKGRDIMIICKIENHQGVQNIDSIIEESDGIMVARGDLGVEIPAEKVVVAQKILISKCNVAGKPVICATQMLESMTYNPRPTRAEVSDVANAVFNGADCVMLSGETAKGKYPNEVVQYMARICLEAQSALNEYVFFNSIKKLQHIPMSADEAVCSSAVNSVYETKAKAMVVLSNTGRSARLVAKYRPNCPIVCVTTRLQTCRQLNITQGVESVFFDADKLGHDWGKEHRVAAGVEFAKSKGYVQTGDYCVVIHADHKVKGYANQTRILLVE
Guanine nucleotide-binding protein G(i) subunit alpha-1 (Homo sapiens), sequence (P63096 whole entry, looked up): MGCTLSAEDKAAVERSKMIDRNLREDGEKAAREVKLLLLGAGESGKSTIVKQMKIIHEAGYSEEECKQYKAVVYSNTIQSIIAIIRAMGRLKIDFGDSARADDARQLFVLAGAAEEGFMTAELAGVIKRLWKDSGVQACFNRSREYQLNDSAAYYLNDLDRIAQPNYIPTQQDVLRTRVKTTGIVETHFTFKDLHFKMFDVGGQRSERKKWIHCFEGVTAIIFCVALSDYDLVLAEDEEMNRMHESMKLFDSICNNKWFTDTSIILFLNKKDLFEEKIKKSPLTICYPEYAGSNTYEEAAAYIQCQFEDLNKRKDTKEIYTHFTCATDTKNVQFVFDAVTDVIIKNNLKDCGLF
Alpha-galactosidase A (Homo sapiens), sequence (P06280 whole entry, looked up): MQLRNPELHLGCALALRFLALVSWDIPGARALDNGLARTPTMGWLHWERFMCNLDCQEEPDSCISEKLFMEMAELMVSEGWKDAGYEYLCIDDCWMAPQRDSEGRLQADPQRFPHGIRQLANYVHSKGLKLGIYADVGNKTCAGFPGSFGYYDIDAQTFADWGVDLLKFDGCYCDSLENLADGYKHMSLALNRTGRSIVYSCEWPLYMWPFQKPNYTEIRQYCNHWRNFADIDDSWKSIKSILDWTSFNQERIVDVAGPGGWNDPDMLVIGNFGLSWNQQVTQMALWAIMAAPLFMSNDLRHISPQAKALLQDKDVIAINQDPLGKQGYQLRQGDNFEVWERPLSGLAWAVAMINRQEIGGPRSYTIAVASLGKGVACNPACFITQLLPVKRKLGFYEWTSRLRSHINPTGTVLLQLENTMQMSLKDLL
Pyruvate kinase PKM (Homo sapiens), sequence (P14618 whole entry, looked up): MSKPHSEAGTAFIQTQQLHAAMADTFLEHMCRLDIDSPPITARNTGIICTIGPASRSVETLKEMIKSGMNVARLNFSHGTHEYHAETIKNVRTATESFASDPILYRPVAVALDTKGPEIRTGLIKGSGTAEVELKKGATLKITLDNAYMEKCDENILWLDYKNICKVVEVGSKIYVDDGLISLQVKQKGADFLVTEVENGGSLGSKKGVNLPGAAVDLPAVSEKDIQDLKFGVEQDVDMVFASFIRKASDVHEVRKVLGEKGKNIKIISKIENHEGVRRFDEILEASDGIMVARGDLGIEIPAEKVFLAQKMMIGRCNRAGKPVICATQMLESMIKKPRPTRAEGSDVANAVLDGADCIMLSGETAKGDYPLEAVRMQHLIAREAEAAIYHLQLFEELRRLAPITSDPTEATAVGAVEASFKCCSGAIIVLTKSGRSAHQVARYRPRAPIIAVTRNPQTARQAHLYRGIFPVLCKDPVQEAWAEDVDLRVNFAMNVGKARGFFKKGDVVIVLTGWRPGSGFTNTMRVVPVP
Cytochrome P450 3A4 (Homo sapiens), sequence (P08684 whole entry, looked up): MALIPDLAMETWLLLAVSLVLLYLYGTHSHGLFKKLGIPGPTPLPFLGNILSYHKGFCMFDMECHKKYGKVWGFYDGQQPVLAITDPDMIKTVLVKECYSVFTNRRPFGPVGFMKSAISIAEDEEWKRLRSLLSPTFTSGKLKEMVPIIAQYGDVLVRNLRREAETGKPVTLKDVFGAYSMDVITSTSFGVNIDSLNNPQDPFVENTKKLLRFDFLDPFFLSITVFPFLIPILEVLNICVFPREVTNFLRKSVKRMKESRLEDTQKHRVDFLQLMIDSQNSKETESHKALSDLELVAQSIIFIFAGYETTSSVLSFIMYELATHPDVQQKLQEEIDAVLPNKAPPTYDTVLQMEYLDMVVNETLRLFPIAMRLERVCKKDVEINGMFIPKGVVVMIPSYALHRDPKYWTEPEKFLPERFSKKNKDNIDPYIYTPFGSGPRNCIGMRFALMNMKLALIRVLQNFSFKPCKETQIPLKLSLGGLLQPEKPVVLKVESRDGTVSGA

Regarding `CN(N=O)C(=O)N[C@H]1[C@@H](O)[C@H](O)[C@H](CO)O[C@@H]1O`, the Potency entry in assay [1], in assay [2], in assay [3], in assay [4], in assay [5] and in assay [6] was “inactive” each time. The Potency result in assay [7], in assay [8], in assay [9], in assay [10], in assay [11] and in [12] was “inactive” throughout. Also, the Potency entry in assay [13] is “inactive”.
Consider `O=c1[nH]c(=O)n([C@@H]2C[C@H](O)[C@H](CO)O2)cc1I`, for which the Potency in assay [1] is 2450 nM (active). The Potency result in assay [2], in assay [3], in [4], in assay [5], in assay [6] and in [7] was “inactive” in each case. For the same compound, the Potency result in [8], in assay [9], in [10], in [11], in assay [12] and in assay [13] was “inactive” throughout.
Consider `COCCc1ccc(OC[C@H](O)CNC(C)C)cc1`, for which the Potency result in [14], in assay [1], in assay [2], in [3], in assay [4] and in assay [5] was “inactive” each time. For the same compound, the Potency entry in [6], in assay [7], in assay [8], in assay [9], in assay [10] and in [11] was “inactive” in each case. Further, the Potency entry in assay [12] and in [13] was “inactive” throughout. For the same compound, the call in assay [15], in assay [16], in assay [17], in [18] and in assay [19] was inactive.
With `COc1c2ccoc2nc2c(OC)c(OC[C@H](O)C(C)(C)O)ccc12`, the Potency entry in assay [20] was “inactive”.
`CN1CCc2cccc3c2[C@@H]1Cc1ccc(O)c(O)c1-3`: the Potency entry in assay [14] was “inactive”. The outcome in assay [16], in assay [18] and in assay [19] was inactive.
`NS(=O)(=O)c1cc([C@@]2(O)NC(=O)c3ccccc32)ccc1Cl`: the Potency result in [1], in [2], in assay [3], in assay [4], in assay [6] and in [7] was “inactive” in each case. Besides, the Potency result in [8], in assay [9], in assay [10], in assay [11], in assay [12] and in [13] was “inactive” each time.
As for `CN(C)CCO[C@](C)(c1ccccc1)c1ccccn1`, the Potency result in assay [14] is “inactive”. Also, the outcome in assay [15], in [16], in assay [17], in assay [18] and in [19] was inactive.
Regarding `CN[C@@H]1[C@H](O[C@@H]2O[C@H](CO)[C@@H](N)[C@H](O)[C@@H]2O)O[C@H]2C[C@@H](N)[C@@H](O[C@H]3[C@@H](O)[C@H](O)[C@H](N)C[C@@H]3N)O[C@H]2[C@H]1O`, the Potency entry in assay [1], in [2], in assay [4], in assay [5], in assay [6] and in assay [7] was “inactive” throughout. For the same compound, the Potency entry in assay [8], in assay [9], in assay [10], in assay [11], in assay [12] and in assay [13] was “inactive” each time.
In the case of `CN(C)[C@H]1C(=O)C(C(=O)NCN2CCCC2)=C(O)[C@]2(O)C(=O)C3=C(O)c4c(O)cccc4[C@@](C)(O)[C@H]3C[C@@H]12`, the Potency result in [2], in assay [3], in [4], in [5], in assay [6] and in [7] was “inactive” in each case. The Potency result in [8], in assay [9], in assay [10], in assay [11], in assay [12] and in assay [13] was “inactive” throughout.
